An excerpt weighted towards active compounds, which were near 3.5% of everything screened.
GPR151 ag: activates the human receptor GPR151; Q8TDV0; PathHunter beta-arrestin GPR151 cells, luminescence; activation, % at 11.2 µM; 650,000 compounds, 1% hits; in the data active = activation above about 4.9%;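 also: 0% = median of compound wells and 100% = cells with positive control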
Target sequence (Q8TDV0 whole entry, looked up): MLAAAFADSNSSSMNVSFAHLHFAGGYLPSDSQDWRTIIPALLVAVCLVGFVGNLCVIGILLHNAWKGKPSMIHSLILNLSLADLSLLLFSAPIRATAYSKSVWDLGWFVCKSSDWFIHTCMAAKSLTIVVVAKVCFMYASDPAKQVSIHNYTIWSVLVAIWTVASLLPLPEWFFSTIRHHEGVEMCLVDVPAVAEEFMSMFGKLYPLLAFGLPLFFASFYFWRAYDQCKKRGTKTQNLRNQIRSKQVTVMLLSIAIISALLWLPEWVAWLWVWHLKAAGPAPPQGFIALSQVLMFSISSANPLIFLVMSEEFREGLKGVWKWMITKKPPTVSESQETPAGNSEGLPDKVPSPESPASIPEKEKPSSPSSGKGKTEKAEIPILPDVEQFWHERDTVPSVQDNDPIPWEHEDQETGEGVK
FBW7 act: human FBW7 E3 ligase activation, primary screen | 650,000 compounds, 0.13% hits | normalized activity (activation), % at 26.1 µM | AlphaScreen FBW7–phospho-cyclin E peptide binding, activator screen; in the data active = normalized activity above about 1.9%;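 also: purified mutant Fbw7 with reduced substrate affinity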
TEAD-YAP inh: TEAD-YAP interaction inhibition. HEK-TIYL cells, TEAD-Gal4/YAP UAS-luciferase luminescence. inhibition, % at 9.12 µM. 640,000 compounds, 1.4% hits. AID 1259422; in the data active = inhibition above about 32%;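 also: 0% = median of test compound wells and 100% = reference inhibitor wells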
MITF inh: human MITF inhibition, primary screen | O75030 | AlphaScreen MITF homodimerization, bead proximity signal | inhibition, % at 2.6 µM | 650,000 compounds, 0.91% hits | AID 1259374; in the data active = inhibition above about 50%;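 also: 0% = vehicle wells with protein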
GPR151 confirm: human GPR151 activation, confirmation screen. 6,700 tested, under 10 active. GPR151 PathHunter beta-arrestin cells, luminescence, 90 min; % of EA-reagent control over plate median. activation, % at 11.2 µM. shares compounds with GPR151 ag;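 active = mean percent activation across replicates above the confirmation screen cutoff of 4.91%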
GPR119 ag: counter-screen for GPR151 activators: effect on human GPR119. GPR119 PathHunter beta-arrestin cells, luminescence, 90 min; 0 = compound-well median, 100 = enzyme-acceptor control. 6,700 compounds, 0.3% hits. AID 1508611. activation, % at 11.2 µM. shares compounds with GPR151 ag;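 active = mean percent activation in the counterscreen above 29.09%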;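 also: counterscreen on off-target GPR119 to flag nonselective hits from the GPR151 activator screen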
Starred values were filed as active, the others as inactive; x = not tested or not shown.

SMILES | GPR151 ag | FBW7 act | TEAD-YAP inh | MITF inh | GPR151 confirm | GPR119 ag
CCc1ccccc1NC(=O)COc1ccc(C#N)cc1 | 7.5* | 1 | -6 | 15 | 1 | 4
Cc1sc2ncnc(Oc3ccc4ccccc4c3)c2c1C | -1 | 0 | -30 | 0 | x | x
O=C(Nc1ccc(F)cc1)c1ccc(Cl)cc1Cl | -3 | 1 | -22 | 12 | x | x
CN(C)CCC(=O)N1c2ccccc2Sc2ccc(Cl)cc21 | -1 | 0 | -12 | 5 | x | x
Cc1cc(NC(=O)COc2cc(F)ccc2[N+](=O)[O-])n(-c2ccccc2)n1 | 15* | 0 | -1 | -8 | -1 | -10
NC(=O)C1CCN(C(=O)C(=O)c2cn(CC(=O)N3CCCCCC3)c3ccccc23)CC1 | 6.2* | 0 | 0 | -18 | -1 | -2
COCCCNC(=O)CN1C(=O)C(C(C)C)Oc2ccc(C)cc21 (configuration not stated) | 6.1* | 0 | 4 | 2 | 0 | 13
Cc1ccc(NC(=O)c2nn3c(c2Br)NC(c2cccs2)CC3C(F)(F)F)cc1C (configuration not stated) | 7.1* | 0 | -1 | 0 | 0 | 0
COc1ccc(N2CCN(S(=O)(=O)c3ccccc3F)CC2)cc1 | -1 | 0 | 4 | 6 | x | x
COc1ccc(/C=C/C(=O)NCc2ccccn2)cc1 | 0 | 0 | -22 | -10 | x | x
CSCCC(NC(=O)c1ccc(Cl)c([N+](=O)[O-])c1)C(=O)O (configuration not stated) | 5.3* | 0 | 5 | 0 | 2 | 12
C/C(=N\Nc1ccc([N+](=O)[O-])cc1S(=O)(=O)N1CCOCC1)c1cccs1 | 6.3* | 0 | 4 | -8 | 0 | -12
COc1ccc(CCNC(=O)c2csc(Nc3ccc(-n4ccnc4)cc3)n2)cc1 | 6.0* | 0 | 58* | 3 | 0 | 30*
Cc1cc(=O)n2nc(N3CCCC3C(=O)NCCCN3CCCCC3)sc2n1 (configuration not stated) | 5.0* | 0 | -2 | 5 | 1 | -13
CCCSc1ncnc2c1c(-c1ccccc1)cn2-c1cccc(F)c1 | 7.6* | 0 | -4 | -7 | 0 | 13
COc1ccccc1NC(=O)Cn1c(=O)n(Cc2ccccc2)c(=O)c2cccnc21 | 5.2* | 0 | 9 | -1 | -1 | -2
Cc1ccc(-c2nc3ccccc3s2)cc1[N+](=O)[O-] | 1 | 0 | -32 | -1 | x | x
NS(=O)(=O)c1ccc(N/N=C/c2ccccc2Cl)c([N+](=O)[O-])c1 | 0 | 0 | 6 | 3 | x | x
CCOC(CNc1nc(OC)cc(OC)n1)(OCC)c1ccccn1 | 5.0* | 0 | 1 | -4 | 1 | 5
Cc1nc2c(C(=O)NCc3ccccn3)cnn2c(C)c1Cc1cccc(Cl)c1 | 8.1* | 0 | 1 | -12 | 2 | 12
O=C(NCCO)c1cccc(N2CCCC2CO)n1 (configuration not stated) | -1 | 0 | 4 | 12 | x | x
O=C(O)C1CCCCC1C(=O)Nc1ccccc1Br (configuration not stated) | 0 | 0 | 6 | 9 | x | x
C/C(=N\Nc1ccccn1)c1ccc(-n2ccnc2)cc1 | 3 | 0 | -15 | 16 | x | x
N#Cc1ccc(C(c2nnnn2C2CCCCC2)N2CCC(O)CC2)cc1 (configuration not stated) | -1 | 0 | 5 | -3 | x | x
COC(c1ccc2c(c1)CN(C(=O)c1nc3ncccn3n1)CCO2)C1CCCCC1 (configuration not stated) | 9.5* | 0 | -4 | 8 | 0 | 11
SMILES | GPR151 ag | FBW7 act | TEAD-YAP inh | MITF inh | GPR151 confirm | GPR119 ag
O=C(CSc1nc(Nc2ccc(F)c(F)c2)c2ccccc2n1)NCC1CCCO1 (configuration not stated) | -1 | 0 | 0 | 6 | x | x
Oc1ccc(C2Nc3ccccc3-c3nnc(SCc4ccccc4)nc3O2)cc1O (configuration not stated) | 0 | 0 | -6 | 12 | x | x
CCOc1ccc(NC(=O)C(Sc2ccccc2)c2ccccc2)c([N+](=O)[O-])c1 (configuration not stated) | 6.1* | 0 | -14 | 7 | 1 | 18
CC(C)(C)OC(=O)C(Cl)(C(=O)OC(C)(C)C)c1ncc([N+](=O)[O-])cc1[N+](=O)[O-] | 14* | 0 | 55* | 5 | 0 | 13
Cc1oc2ccccc2c1CN1CCc2c(nc(N3CCOCC3)[nH]c2=O)C1 | 1 | 0 | 2 | -1 | x | x
CC1(C)CC(NC(=O)COc2ccccc2)CC(C)(CNC(=O)COc2ccccc2)C1 (configuration not stated) | 5.4* | 0 | 6 | 9 | 0 | 2
OC(CN1CCOCC1)Cn1cnc2c(SCc3ccccc3)ncnc21 (configuration not stated) | 6.0* | 0 | 0 | 9 | 1 | 0
COc1cc2c(N3C(=O)CCC3=O)c3c(=O)oc(C)cn3c2cc1OC | 9.1* | 0 | 6 | -4 | 0 | 1
Nc1ncnc(Nc2ccc(S(=O)(=O)Nc3ncccn3)cc2)c1[N+](=O)[O-] | 4.9* | 0 | -9 | 2 | 0 | 0
COc1ccc(-c2noc(CC(=O)Nc3nc(C)cs3)n2)cc1 | 3 | 0 | -5 | 9 | x | x
C=CCc1cc(Cl)ccc1OCCNCCCOC | 0 | 0 | 10 | 25 | x | x
CC(C)(C)OC(=O)N[C@H]1CCC[C@@H](NC(=O)c2cccc(-n3cc(NC(=O)Cc4ccccc4)cn3)c2)C1 | 5.4* | 0 | -1 | 1 | 0 | -10
Cn1c(NC(=O)c2ccco2)c(-c2cccs2)c(=O)c2ccccc21 | 6.6* | 0 | 6 | 7 | 0 | -3
C(=C/c1ccccc1)/CN1CCN(c2nc(-c3ccccc3)cs2)CC1 | -1 | 0 | 7 | 14 | x | x
O=C1CCCN1CCCNc1nc(N2CCc3ccccc3C2)nc2nc[nH]c12 | 2 | 0 | -9 | 3 | x | x
Cc1cccc(N=c2sc(C3=c4ccccc4=NC3=O)c(O)n2-c2cccc(C)c2)c1 | 0 | 0 | 2 | -3 | x | x
Cc1ccccc1N(C)S(=O)(=O)c1ccc2[nH]cc(C(=O)N3CCC(C)CC3)c(=O)c2c1 | 5.1* | 0 | 17 | 10 | 0 | 2
O=C(Nc1ccc(Nc2ccc(-n3cccn3)nn2)cc1)c1cccc(F)c1 | 1 | 0 | 2 | 5 | x | x
CC(=O)Nc1ccc2nc(NC(=O)c3ccc(Cl)cc3Cl)sc2c1 | 1 | 0 | -41 | 6 | x | x
CN(C)CC(C)(C)C1OCC2(CO1)COC(C(C)(C)CN(C)C)OC2 (configuration not stated) | 6.9* | 0 | 13 | 13 | 0 | -2
Cc1ccc(CNC(=O)CSCc2ccc(F)cc2)cc1 | 0 | 0 | -1 | 2 | x | x
O=C(/C=C/c1cccc2ccccc12)NCc1ccccc1 | 5.0* | 0 | -7 | 15 | -1 | -8

Screens: PubChem BioAssay, The Scripps Research Institute Molecular Screening Center
